Screening results from PubChem BioAssay.
TWEAK Fn14 block: inhibitors of TWEAK-Fn14 signaling, primary screen, luciferase reporter cells, uHTS; TWEAK-stimulated Fn14 reporter cells, luciferase luminescence, 8 h; inhibition, % at 10 µM; 360,000 compounds, 2% hits; AID 1159606, 2016; in the data active means inhibition above about 50%
hiPSC survival: enhancers of single-cell hiPSC survival, primary screen, ATPlite luminescence; 100% = ROCK inhibitor wells, 0% = DMSO; survival enhancement, % at 20 µM; 360,000 compounds, 0.044% hits; in the data active means survival enhancement above about 18%;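 further: cells exposed to compounds for 16 hours before the ATP read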
KKLEB cytotox: cytotoxicity in KKLEB CF airway cells, primary screen, cytotoxicity control for CF NF-kB inhibitor project, cell-based, uHTS, fluorescence assay plates; activity change (cytotoxicity), % at 5 µM; 360,000 compounds, 0.36% hits; KKLEB CF airway cells viability, ATPlite luminescence, overnight; active compounds read low; cells stimulated with P. aeruginosa culture filtrate; AID 602141, 2011;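 active means corrected activity change at or below -50% at 5 µM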
LGR2 inh: inhibitors of bursicon-induced LGR2 CRE-luciferase signal, primary screen, cell-based, HEK293, CRE-luciferase reporter, bursicon stimulation; Drosophila bursicon receptor LGR2 (rickets); bursicon-stimulated, 4 h; inhibition, % at 9.99 µM; 380,000 compounds, 0.35% hits;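 active means drop in luminescence signal, shown as inhibition above about 50% in the replicate tests, limit read from the data, passing the limit was not always enough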;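 further: agonist challenge used bursicon conditioned medium at about half maximal strength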
HIF-2a inh: HIF-2a reporter inhibitors, primary screen, luminescence, 786-0 RCC cells; 786-0 RCC cells HIF-2a reporter, luciferase luminescence, overnight; inhibition, % at 18.8 µM; AID 624352, 2012; 360,000 compounds, 0.72% hits;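 active means inhibition of the luminescence signal of 40% or more relative to plate controls, in a single-dose primary screen at 18.75 µM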
CF NFkB block: inhibitors of PAF-induced NF-kB signaling, primary screen, cell-based, GFP fluorescence, uHTS. inhibition, % at 5 µM. KKLEB NF-kB-GFP reporter, GFP fluorescence overnight. 360,000 compounds, 0.86% hits;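 active means at least 50% inhibition at 5 µM, scaled per plate between neutral and stimulator controls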;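 further: PAF is a Pseudomonas aeruginosa culture filtrate used as stimulus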
Mdm2 MdmX conf: retested Mdm2-MdmX interaction blockers, confirmation, cell-based, luminescence, single concentration, set 2. 740 compounds, 99% hits. inhibition, % at 8 µM. SaOS-2 split-luciferase Mdm2/MdmX complementation. shares compounds with HIF-2a inh. AID 504601, 2011;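 active means mean inhibition of the luminescence signal across two replicates at or above 26 percent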
Target sequence (O15151 whole entry, looked up): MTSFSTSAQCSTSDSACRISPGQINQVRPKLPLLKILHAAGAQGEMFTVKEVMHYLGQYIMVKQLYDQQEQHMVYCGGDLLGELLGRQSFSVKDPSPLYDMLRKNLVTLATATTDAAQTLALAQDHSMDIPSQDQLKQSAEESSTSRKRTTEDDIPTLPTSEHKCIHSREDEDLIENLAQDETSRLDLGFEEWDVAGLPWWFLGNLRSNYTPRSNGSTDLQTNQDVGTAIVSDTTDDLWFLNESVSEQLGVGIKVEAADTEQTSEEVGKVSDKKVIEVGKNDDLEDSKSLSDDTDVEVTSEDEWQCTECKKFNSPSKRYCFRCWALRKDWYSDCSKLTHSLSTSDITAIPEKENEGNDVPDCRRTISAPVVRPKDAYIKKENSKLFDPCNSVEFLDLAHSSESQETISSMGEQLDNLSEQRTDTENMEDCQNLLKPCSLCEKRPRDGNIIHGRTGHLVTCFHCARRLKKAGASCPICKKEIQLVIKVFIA
Target sequence (Q00987 whole entry, looked up): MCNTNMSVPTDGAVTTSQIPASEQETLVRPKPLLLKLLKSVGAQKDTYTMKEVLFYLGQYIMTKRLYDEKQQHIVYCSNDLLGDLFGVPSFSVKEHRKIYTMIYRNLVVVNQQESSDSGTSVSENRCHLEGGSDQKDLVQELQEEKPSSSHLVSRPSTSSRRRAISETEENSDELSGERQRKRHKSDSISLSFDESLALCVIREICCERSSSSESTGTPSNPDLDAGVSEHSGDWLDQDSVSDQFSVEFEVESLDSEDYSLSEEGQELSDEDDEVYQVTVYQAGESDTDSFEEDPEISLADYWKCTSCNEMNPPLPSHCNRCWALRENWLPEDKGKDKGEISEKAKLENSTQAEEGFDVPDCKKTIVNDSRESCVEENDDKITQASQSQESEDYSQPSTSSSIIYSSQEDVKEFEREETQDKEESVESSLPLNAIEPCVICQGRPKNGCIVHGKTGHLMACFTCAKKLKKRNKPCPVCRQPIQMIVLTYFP
HIF-2a inh conf: HIF-2a reporter inhibitor retest, confirmation, luminescence, 786-0 RCC cells | inhibition, % at 18.8 µM | shares compounds with HIF-2a inh | 1,800 compounds, 56% hits | HIF-2a luciferase reporter luminescence, overnight;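 active means mean inhibition across four replicates of at least 40 percent at the single tested concentration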
HIF-1a cs: HIF-1a luciferase reporter signal reduction – MiaPaCa-2 cells, single concentration, counter-screen for HIF-2a inhibitor project, confirmation; MiaPaCa-2 HIF-1a luciferase reporter, desferoxamine, overnight; inhibition, % at 18.8 µM; 1,800 compounds, 72% hits; AID 651589, 2012; shares compounds with HIF-2a inh;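 active means mean inhibition of the reporter signal across four replicates at the single tested dose of 50% or more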
Hits are given with their value; - = inactive; ? = inconclusive; . = no result given. Rows were chosen to be rich in hits. Some 2.3% of all compounds tested hit in one or more screens of this group.

SMILES	TWEAK Fn14 block	hiPSC survival	KKLEB cytotox	LGR2 inh	HIF-2a inh	CF NFkB block	HIF-2a inh conf	HIF-1a cs	others
CCN1/C(=C/C=C/C=C/C=C/c2sc3ccccc3[n+]2CC)Sc2ccccc21	-	-	-	-	-	-	.	.
COc1ccc(C(C)=O)cc1CSc1ncccn1	-	-	-	-	-	-	.	.
CC(=O)Nc1ccc(NC(=O)c2ccc(-c3ccnn3C)c3ccoc23)cc1	-	-	-	-	61	-	86	-
COc1ccc(N(C(=O)CCl)C(C(=O)NC2CCCCC2)c2cccnc2)cc1 (stereo not drawn)	-	-	-	-	-	-	.	.	Mdm2 MdmX conf=103
C[C@H](CO)N1C[C@H](C)[C@@H](CN(C)Cc2ccc(C(F)(F)F)cc2)OCCCC[C@H](C)Oc2ccc(NC(=O)CCC(F)(F)F)cc2C1=O	.	.	.	-	.	.	.	.
Cc1ccc(NC(=S)/C(C#N)=C2/Nc3ccccc3S2)cc1	-	-	-	-	67.9	-	-	55.7
CC1(C)Cc2c(c(N3CCOCC3)nc3sc4c(NCCN)ncnc4c23)CO1	-	-	-	-	45.2	-	-	-
COCCCNC(=O)c1ccc(-n2nc(C(F)(F)F)cc2-c2cccs2)cc1	-	-	-	.	49	-	-	-
O=C1c2ccc(Cl)cc2S(=O)(=O)c2cccc(C(=O)N3CCC(Cc4ccccc4)CC3)c21	-	-	-	?	50	-	-	105
COc1ccc(Cn2c(/C=C/c3ccccc3)nc3ccccc32)cc1	-	-	-	.	-	-	.	.
CN(C)CCNC(=O)c1cc2c(s1)-c1ccc(Cl)cc1SC2	104.6	-	-	-	-	-	.	.	Mdm2 MdmX conf=103.0
CCC(=O)N1C[C@@H](C)[C@H](OC)CN(C)C(=O)c2cc(NC(=O)C3CCOCC3)ccc2OC[C@@H]1C	.	.	.	-	.	.	.	.
CCOC(=O)CNC(=O)CSc1ncnc2c1cnn2-c1ccc(C)cc1	-	-	-	.	-	-	.	.
O=C(N[C@H]1CC[C@H](CCNS(=O)(=O)Cc2ccccc2)O[C@@H]1CO)c1cnccn1	.	.	.	-	.	.	.	.
C[C@@H]1CN([C@@H](C)CO)C(=O)Cc2cc(NC(=O)C3CC3)ccc2O[C@H]1CN(C)CC1CCCCC1	.	.	.	-	.	.	.	.
CCOC(=O)c1sc(NC(=O)CSc2n[nH]c(-c3ccccc3)n2)c(C#N)c1C	-	-	-	.	-	-	.	.
Cc1cccc(CS(=O)(=O)c2ncc(Cl)c(C(=O)Nc3c(C)cccc3C)n2)c1	90	-	-66	-	47	98	68	90	Mdm2 MdmX conf=103
Cc1noc(C)c1NC(=O)Nc1ccc2c(c1)C(=O)N([C@@H](C)CO)C[C@@H](C)[C@H](CN(C)CC1CCCCC1)O2	.	.	.	-	.	.	.	.
COc1ccc(/C=N\n2nnc3ccccc32)cc1	90	-	-	.	40	-	72	-
C[C@@]12C(=O)OC(=O)[C@]1(C)C1CCC2O1	98.3	-	-	-	78.6	83.8	.	.	Mdm2 MdmX conf=100.0
Cc1ccc(-n2nnnc2-c2nc3ccccc3s2)cc1	-	-	-	-	-	-	.	.
C[C@H](CO)N1C[C@H](C)[C@H](CN(C)C(=O)c2ccncc2)OCCCC[C@H](C)Oc2ccc(NC(=O)CCCCCC(=O)Nc3ccccc3N)cc2C1=O	.	.	.	-	.	.	.	.
N#Cc1cccc(C=C(C(=O)c2ccccc2)c2ccccc2)c1	64	-	.	-	41	.	-	-
Cc1ccc(-c2nc(N/N=C/c3cccc([N+](=O)[O-])c3)c3ccccc3n2)cc1	-	-	-	.	-	-	.	.
COc1ccc(NC(=O)Nc2cccc3c2O[C@@H](CN(C)S(=O)(=O)c2ccc(Cl)cc2)[C@H](C)CN([C@@H](C)CO)C3=O)cc1	.	.	.	-	.	.	.	.
SMILES	TWEAK Fn14 block	hiPSC survival	KKLEB cytotox	LGR2 inh	HIF-2a inh	CF NFkB block	HIF-2a inh conf	HIF-1a cs	others
COc1ccccc1-c1cc(C(F)(F)F)nc(N2CCCC2)n1	-	-	-	.	-	-	.	.
Cc1nc2cc(-c3ccc(Cl)cc3)nn2c(C)c1CCC(=O)NC(C)c1ccc2c(c1)OCCO2 (stereo not drawn)	56	-	-	-	82	-	93	89
Cc1cc(C=C2C(=O)c3ccccc3C2=O)c(C)n1-c1ccc(C(=O)O)cc1	-	-	-	-	-	-	.	.
Cc1cccc(S(=O)(=O)N2CC[C@@H]3[C@H](CO)Nc4ccc(C#Cc5cccc(F)c5)cc4[C@@H]32)c1	.	.	.	-	.	.	.	.
COc1ccc(-c2nsc3c(N4CCCCC4C)ncnc23)cc1 (stereo not drawn)	98	-	-	95	84	-	92	102
O=C1OCCC1Sc1nc2cc(Cl)ccc2n1Cc1ccccc1 (stereo not drawn)	-	-	-	.	50.8	-	-	-
O=C(NCCOc1ccccc1)C1Nc2ccc(C(F)(F)F)cc2C2c3ccccc3CC12 (stereo not drawn)	-	-	-	-	-	-	.	.
Cc1ccc(CCNC(=O)c2cccc(N3CCCC3=O)c2)cc1	-	-	-	.	-	-	.	.
C[C@@H]1CN([C@@H](C)CO)C(=O)c2cc(-c3cccnc3)cnc2O[C@H]1CN(C)C(=O)Nc1ccccc1	.	.	.	-	.	.	.	.
CN(C)Cc1c(O)ccc2c1O/C(=C\C=C\c1ccccc1)C2=O	-	-	-	-	-	-	.	.	Mdm2 MdmX conf=-
COc1ccc(Br)cc1C(C[N+](=O)[O-])c1c(N)n(C)c(=O)n(C)c1=O (stereo not drawn)	-	-	-	.	58.2	-	-	86.3
CC(=O)c1ccc(-n2c(CCC(=O)O)ccc2-c2ccc(C)cc2)cc1	-	-	-	.	-	-	.	.
COCCn1c(C)cc(C(=O)CSc2nnc3ccccn23)c1C	-	-	-	62.5	44.4	-	76.4	-
O=C(NNc1nc2ccccc2s1)Nc1ccc(Cl)c(Cl)c1	51.9	-	-	-	40.5	-	-	-
CCN1CCN(c2ccc(S(=O)(=O)N3CCCCC3)cc2NC(=O)/C=C/c2ccc([N+](=O)[O-])cc2)CC1	-	-	-	-	87	-	-	101
CCS(=O)(=O)c1ncc(Cl)c(C(=O)Nc2ccc(S(=O)(=O)N(C)c3ccccc3)cc2)n1	99.6	21.2	-96.9	-	94.6	81.8	99.4	99.4	Mdm2 MdmX conf=103.0
CC(C)C1C(c2ccccc2)N(C)C(c2ccccc2)CC1(O)c1ccccc1 (stereo not drawn)	-	-	-	-	53	-	-	-
O=C(O)C[C@H]1CC[C@H](NC(=O)Nc2ccccc2)[C@H](CO)O1	.	.	.	-	.	.	.	.
